PubChem BioAssay (Tox21)
Values joined by “and” are separate entries in the source; they are usually repeats but may differ in a detail not shown here. Identical values can stand only once. Results filed as inconclusive are left out. Where a structure was tested more than once in an assay, its records may differ in their call. Active and inactive are the calls of the source. Unless noted, the call rests on the fitted dose curve; in most records, active means well fitted curve in the direction sought with a large enough effect in the repeat runs; inconclusive means weak or mixed curves; inactive means no such curve, though single readings can be large; an effect the other way counts as inactive or inconclusive.

Tests used:
[1] = qHTS assay to identify small molecule phospholipidosis (PLD) inducers (AID 1259344; active means well fitted curve in the direction sought with a large enough effect; an effect the other way counts as inactive or inconclusive)
Summary of the method: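 Fluorescent phospholipid staining (LipidTOX Red) measured by automated microscopy in fixed HepG2 cells after 24 h treatment; nuclei counterstained with Hoechst 33342; amiodarone as reference inducer.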

[2] = qHTS assay to identify small molecule HDAC inhibitors (AID 1259364); further: potency means the concentration at half of the fitted maximal effect;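 further: wild-type HCT-116 cells with endogenous class I/II HDAC activity; nearly all actives have a fitted effect of over 45% in size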
Summary of the method: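 Relative class I and II HDAC activity is taken from the luminogenic signal in HCT-116 cells, with compound exposure 2 hr and reagent development 30 min at room temperature.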

[3] = qHTS assay to identify small molecule HDAC inhibitors - cell viability counter screen (AID 1259365); further: nearly all actives have a fitted effect of over 50% in size; further: potency means the concentration at half of the fitted maximal effect
Summary of the method: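 To flag cytotoxic hits, 1,500 wild-type HCT-116 cells per well, plated the day before, receive test compounds for 2hr at 37 C before CellTiter-Glo reagent and a luminescence read.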

[4] = qHTS assay to identify small molecule agonists of the sonic hedgehog signaling (Shh) pathway - cell viability counter screen (AID 1259366); further: nearly all actives have a fitted effect of over 50% in size; further: potency means the concentration at half of the fitted maximal effect
Summary of the method: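 Fluorescence from CellTiter-Fluor reports live cells in this counter screen. NIH/3T3-derived Gli1-Luc reporter cells receive test compounds for 24hr at 37C; reagent goes in at 23hr.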

[5] = qHTS assay to identify small molecule antagonists of the sonic hedgehog signaling (Shh) pathway - cell viability counter screen (AID 1259367); further: nearly all actives have a fitted effect of over 55% in size; further: potency means the concentration at half of the fitted maximal effect
Summary of the method: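 Using CellTiter-Fluor, viability of Gli1-Luc reporter 3T3 cells is read by fluorescence in the wells used for the Shh luciferase assay. Treatment lasts 23 hr with conditioned medium, then reagent 1 hr at 37C.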

[6] = qHTS assay to identify small molecule agonists of the sonic hedgehog signaling (Shh) pathway (AID 1259368; calls by dose curve;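 further: NIH/3T3-derived 3T3Gli1-Luc cells carrying a stable Gli1-driven firefly luciferase reporter; series mostly up to about 92 µM; nearly all actives have a fitted effect of over 15% in size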)
Summary of the method: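 Mouse fibroblast (NIH/3T3) reporter cells with stably integrated Gli1-Luc were treated 24 hr with compound; firefly luciferase luminescence served as the read-out.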

[7] = qHTS assay to identify small molecule antagonists of the sonic hedgehog signaling (Shh) pathway (AID 1259369; calls by dose curve; further: nearly all actives have a fitted effect of over 45% in size; further: potency means the concentration at half of the fitted maximal effect)
Summary of the method: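 Conditioned medium drives Shh signalling in 3T3Gli1-Luc cells; compounds in DMSO co-applied, 24hr at 37 C, then luciferase luminescence.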

[8] = target: Estrogen receptor beta (Homo sapiens) (UniProt Q92731); assay: qHTS assay to identify small molecule agonists of the estrogen receptor beta (ER-beta) signaling pathway (AID 1259377; active means well fitted activation curve with a large enough effect in the signal ratio in the repeat runs, not every such curve was filed as active; the % refers to the signal ratio)
Summary of the method: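 Screening used GripTite ER-beta-UAS-bla cells held in 2% charcoal-stripped FBS medium. After overnight (16 hr) compound incubation at 37C, beta-lactamase activity was detected with a FRET substrate by fluorescence.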

[9] = target: Estrogen receptor beta (Homo sapiens) (UniProt Q92731); assay: qHTS assay to identify small molecule antagonists of the estrogen receptor beta (ER-beta) signaling pathway (AID 1259378; active means well fitted inhibition curve with a large enough effect in the signal ratio in the repeat runs, not every such curve was filed as active; the % refers to the signal ratio; further: potency means the concentration at half of the fitted maximal effect)
Summary of the method: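 Antagonist mode: compounds added to beta-lactamase reporter HEK293T ER-beta-UAS cells stimulated with E2 (1nM final), 16 hr at 37C. LiveBLAzer B/G FRET substrate, 2 hours room temperature, fluorescence read-out.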

[10] = qHTS assay to identify small molecule agonists of the androgen receptor (AR) signaling pathway in the presence of an antagonist - cell viability counter screen (AID 1259379); further: nearly all actives have a fitted effect of over 25% in size; further: potency means the concentration at half of the fitted maximal effect
Summary of the method: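 A CellTiter-Fluor read-out measured viability of MDA-kb2 reporter cells (MMTV promoter with AR and GR response elements). Treatment: nilutamide 3.0uM final with compounds at 15 concentrations, 16 hr, 37C, 0% CO2.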

[11] = qHTS assay to identify small molecule agonists of the estrogen receptor beta (ER-beta) signaling pathway - cell viability counter screen (AID 1259380); further: nearly all actives have a fitted effect of over 30% in size; further: potency means the concentration at half of the fitted maximal effect
Summary of the method: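 Cells used were ER-beta-UAS-bla HEK293T in medium with 2% charcoal-stripped FBS. They were treated for 16 hr at 37C. Viability came from CellTiter-Glo luminescence.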

[12] = qHTS assay to identify small molecule antagonists of the estrogen receptor beta (ER-beta) signaling pathway - cell viability counter screen (AID 1259382); further: nearly all actives have a fitted effect of over 55% in size; further: potency means the concentration at half of the fitted maximal effect
Summary of the method: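 Agonist-stimulated (1nM E2) ER-beta-UAS-bla HEK293T cells are incubated with library compounds for 16 hr at 37C. Cell viability is then assessed in the reporter-assay wells by adding CellTiter-Glo and reading luminescence after 30 min.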

[13] = target: Estrogen receptor (Homo sapiens) (UniProt P03372); assay: qHTS assay to identify small molecule agonists of the estrogen receptor alpha (ER-alpha) signaling pathway in the presence of an antagonist (AID 1259383; calls by dose curve; further: top concentration of the series differs between compounds; nearly all actives have a fitted effect of over 15% in size)
Summary of the method: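 Using VM7Luc4E2 cells seeded 24hr before treatment, antagonist ICI-182,780 (10.0nM final) was added, followed by compounds at 15 concentrations. Plates incubated 22hr; ONE-Glo luminescence quantified reporter activity.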

[14] = qHTS assay to identify small molecule agonists of the estrogen receptor alpha (ER-alpha) signaling pathway in the presence of an antagonist - cell viability counter screen (AID 1259386);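 further: cells exposed to compounds for 22 h at 37 °C before the viability read; nearly all actives have a fitted effect of over 30% in size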; further: potency means the concentration at half of the fitted maximal effect
Summary of the method: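 ICI-182,780 at 10.0nM final accompanies the compound titration (15 concentrations, 22hr, 37C) on VM7Luc4E2 cells. The CellTiter-Fluor fluorescence readout runs in the same wells as the luciferase assay.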

[15] = target: Progesterone receptor (Homo sapiens) (UniProt P06401); assay: qHTS assay to identify small molecule agonists of the progesterone receptor (PR) signaling pathway (AID 1346784; calls by dose curve; further: nearly all actives have a fitted effect of over 30% in size)
Summary of the method: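 Seed PR-UAS-bla HEK 293T cells (2% charcoal-stripped FBS), incubate 6 hr at 37C; add compounds in DMSO, 16 hr at 37C; add LiveBLAzer B/G substrate, 2 hr RT; read fluorescence intensity.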

[16] = target: Progesterone receptor (Homo sapiens) (UniProt P06401); assay: qHTS assay to identify small molecule antagonists of the progesterone receptor (PR) signaling pathway (AID 1346795; active means well fitted inhibition curve with a large enough effect in the signal ratio in the repeat runs, not every such curve was filed as active; the % refers to the signal ratio; further: potency means the concentration at half of the fitted maximal effect)
Summary of the method: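 Screening used a GripTite HEK293T line with PR-responsive UAS-beta-lactamase. Cells were challenged with compound in the presence of 1 nM R5020 final for 16 hr at 37C; B/G FRET substrate, 2 hr room temperature, fluorescence.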

[17] = qHTS assay to identify small molecule antagonists of the progesterone receptor (PR) signaling pathway - cell viability counter screen (AID 1346798); further: nearly all actives have a fitted effect of over 50% in size; further: potency means the concentration at half of the fitted maximal effect
Summary of the method: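 Measures cytotoxicity in parallel with the PR antagonist reporter read: HEK293T PR-UAS-bla cells get compound and R5020 for 16 hr, and remaining viable cells are quantified by CellTiter-Glo luminescence.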

[18] = qHTS assay to identify small molecule agonists or antagonists of the thyroid stimulating hormone receptor (TSHR) signaling pathway - wild type cell line counter screen (AID 1259384; calls by dose curve; further: potency means the concentration at half of the fitted maximal effect)
Summary of the method: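 Counter screen in untransfected Hek293: compounds (15-point titration, triplicate) plus phosphodiesterase inhibitor Ro20-1724 added after 18 h plating; 30 min RT. Intracellular cAMP via competitive d2/cryptate immunoassay, 1 h incubation.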

[19] = target: Thyrotropin receptor (Homo sapiens) (UniProt P16473); assay: qHTS assay to identify small molecule antagonists of the thyroid stimulating hormone receptor (TSHR) signaling pathway (AID 1259385; calls by dose curve; further: nearly all actives have a fitted effect of over 20% in size; further: potency means the concentration at half of the fitted maximal effect)
Summary of the method: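 Antagonist mode: compound-treated TSHR-expressing HEK293 cells were stimulated with 1.5 ng/mL TSH (final) in presence of Ro20-1724 for 30 min at RT. HTRF cAMP detection after 1 h; each compound tested at 15 concentrations, triplicate.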

[20] = target: Androgen receptor (Homo sapiens) (UniProt P10275); assay: qHTS assay to identify small molecule agonists of the androgen receptor (AR) signaling pathway in the presence of an antagonist (AID 1259381; calls by dose curve; further: nearly all actives have a fitted effect of over 15% in size)
Summary of the method: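 Using human MDA-kb2 cells with an MMTV promoter–luciferase construct (AR and GR response elements), agonist activity is scored under 3.0uM nilutamide (final) co-treatment; 16hr incubation, 37C, luminescence readout via ONE-Glo.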
On the % scale 0 is the no-effect control and ±100 the full control effect.

Thyrotropin receptor (Homo sapiens), sequence (P16473 whole entry, looked up): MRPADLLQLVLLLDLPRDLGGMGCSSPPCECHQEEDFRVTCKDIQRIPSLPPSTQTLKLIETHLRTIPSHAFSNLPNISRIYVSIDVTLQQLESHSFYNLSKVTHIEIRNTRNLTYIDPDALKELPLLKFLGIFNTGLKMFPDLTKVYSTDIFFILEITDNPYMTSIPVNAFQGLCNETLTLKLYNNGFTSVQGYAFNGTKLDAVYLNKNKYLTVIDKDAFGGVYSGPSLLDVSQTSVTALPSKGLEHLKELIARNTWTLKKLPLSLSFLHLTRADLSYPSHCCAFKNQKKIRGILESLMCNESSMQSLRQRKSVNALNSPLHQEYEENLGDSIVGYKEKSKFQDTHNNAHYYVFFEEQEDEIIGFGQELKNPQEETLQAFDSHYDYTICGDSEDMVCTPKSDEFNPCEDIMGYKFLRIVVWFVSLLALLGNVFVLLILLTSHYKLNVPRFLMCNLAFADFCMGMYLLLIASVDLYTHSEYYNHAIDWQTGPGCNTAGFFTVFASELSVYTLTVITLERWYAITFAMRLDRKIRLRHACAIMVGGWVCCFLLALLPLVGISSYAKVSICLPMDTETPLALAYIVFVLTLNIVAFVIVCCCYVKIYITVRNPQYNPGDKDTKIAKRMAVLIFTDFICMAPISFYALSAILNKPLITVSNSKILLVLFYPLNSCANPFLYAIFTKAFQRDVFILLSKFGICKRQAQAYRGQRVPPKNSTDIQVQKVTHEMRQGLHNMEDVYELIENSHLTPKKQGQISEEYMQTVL
Estrogen receptor (Homo sapiens), sequence (P03372 whole entry, looked up): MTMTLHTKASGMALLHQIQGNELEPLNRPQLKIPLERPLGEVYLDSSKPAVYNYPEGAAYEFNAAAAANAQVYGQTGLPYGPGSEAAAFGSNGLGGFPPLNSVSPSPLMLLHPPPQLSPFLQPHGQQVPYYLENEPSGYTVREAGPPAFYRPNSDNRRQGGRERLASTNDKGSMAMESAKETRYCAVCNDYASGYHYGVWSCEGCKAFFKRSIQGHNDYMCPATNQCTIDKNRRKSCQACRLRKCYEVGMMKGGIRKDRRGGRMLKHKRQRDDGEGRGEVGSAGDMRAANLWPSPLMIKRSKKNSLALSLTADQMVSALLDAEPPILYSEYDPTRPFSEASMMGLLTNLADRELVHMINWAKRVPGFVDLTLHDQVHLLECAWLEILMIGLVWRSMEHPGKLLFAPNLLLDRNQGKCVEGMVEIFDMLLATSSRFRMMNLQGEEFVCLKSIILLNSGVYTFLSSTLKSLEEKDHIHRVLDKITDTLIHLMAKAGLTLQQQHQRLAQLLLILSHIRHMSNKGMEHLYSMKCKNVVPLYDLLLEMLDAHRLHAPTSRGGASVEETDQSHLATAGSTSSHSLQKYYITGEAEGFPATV
Androgen receptor (Homo sapiens), sequence (P10275 whole entry, looked up): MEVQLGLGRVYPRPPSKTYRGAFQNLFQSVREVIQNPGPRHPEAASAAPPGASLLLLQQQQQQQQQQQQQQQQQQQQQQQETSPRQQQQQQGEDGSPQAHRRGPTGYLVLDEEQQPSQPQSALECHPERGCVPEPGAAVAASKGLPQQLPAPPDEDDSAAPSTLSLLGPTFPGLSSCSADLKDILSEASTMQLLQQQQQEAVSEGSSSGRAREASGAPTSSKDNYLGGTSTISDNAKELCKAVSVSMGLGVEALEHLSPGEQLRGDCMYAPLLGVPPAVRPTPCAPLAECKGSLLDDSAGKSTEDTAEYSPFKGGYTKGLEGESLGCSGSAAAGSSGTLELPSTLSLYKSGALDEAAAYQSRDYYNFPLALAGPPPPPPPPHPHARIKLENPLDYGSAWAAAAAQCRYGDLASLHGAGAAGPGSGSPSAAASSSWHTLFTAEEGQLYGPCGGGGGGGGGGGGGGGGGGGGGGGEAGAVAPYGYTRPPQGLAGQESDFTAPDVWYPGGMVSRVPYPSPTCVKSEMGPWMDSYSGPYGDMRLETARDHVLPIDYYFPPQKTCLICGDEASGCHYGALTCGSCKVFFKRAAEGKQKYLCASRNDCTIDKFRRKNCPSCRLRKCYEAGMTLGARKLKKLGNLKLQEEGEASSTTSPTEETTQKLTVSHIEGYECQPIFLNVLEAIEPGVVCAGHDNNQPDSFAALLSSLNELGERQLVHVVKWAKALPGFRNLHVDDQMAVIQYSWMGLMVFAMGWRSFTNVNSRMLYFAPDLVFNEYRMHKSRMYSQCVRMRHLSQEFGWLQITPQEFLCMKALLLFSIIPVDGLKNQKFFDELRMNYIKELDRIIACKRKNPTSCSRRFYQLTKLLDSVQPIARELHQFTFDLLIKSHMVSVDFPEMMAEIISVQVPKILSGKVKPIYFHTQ
Progesterone receptor (Homo sapiens), sequence (P06401 whole entry, looked up): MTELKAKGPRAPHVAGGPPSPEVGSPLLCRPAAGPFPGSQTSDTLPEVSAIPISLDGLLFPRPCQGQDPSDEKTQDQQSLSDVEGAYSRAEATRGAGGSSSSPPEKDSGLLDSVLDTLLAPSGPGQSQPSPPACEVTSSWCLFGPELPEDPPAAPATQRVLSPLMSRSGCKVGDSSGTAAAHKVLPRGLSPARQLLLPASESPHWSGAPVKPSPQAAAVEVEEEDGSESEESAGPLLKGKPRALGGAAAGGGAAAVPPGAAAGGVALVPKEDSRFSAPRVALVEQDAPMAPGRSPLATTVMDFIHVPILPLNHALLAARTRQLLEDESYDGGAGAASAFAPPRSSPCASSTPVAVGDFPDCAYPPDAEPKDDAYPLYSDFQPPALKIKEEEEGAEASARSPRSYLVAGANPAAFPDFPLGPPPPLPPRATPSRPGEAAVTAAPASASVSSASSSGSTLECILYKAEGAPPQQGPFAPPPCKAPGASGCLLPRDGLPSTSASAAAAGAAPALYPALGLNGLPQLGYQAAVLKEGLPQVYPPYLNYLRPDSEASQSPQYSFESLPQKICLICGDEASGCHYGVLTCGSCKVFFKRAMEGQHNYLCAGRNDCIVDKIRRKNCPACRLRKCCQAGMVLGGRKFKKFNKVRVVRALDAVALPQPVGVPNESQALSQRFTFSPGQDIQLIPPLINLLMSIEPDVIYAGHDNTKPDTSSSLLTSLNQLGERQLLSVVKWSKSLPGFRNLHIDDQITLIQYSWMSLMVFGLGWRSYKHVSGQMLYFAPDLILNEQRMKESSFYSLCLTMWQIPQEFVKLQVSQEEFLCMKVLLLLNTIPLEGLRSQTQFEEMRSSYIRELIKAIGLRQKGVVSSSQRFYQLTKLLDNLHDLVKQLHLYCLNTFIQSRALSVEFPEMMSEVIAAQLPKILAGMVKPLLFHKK
Estrogen receptor beta (Homo sapiens), sequence (Q92731 whole entry, looked up): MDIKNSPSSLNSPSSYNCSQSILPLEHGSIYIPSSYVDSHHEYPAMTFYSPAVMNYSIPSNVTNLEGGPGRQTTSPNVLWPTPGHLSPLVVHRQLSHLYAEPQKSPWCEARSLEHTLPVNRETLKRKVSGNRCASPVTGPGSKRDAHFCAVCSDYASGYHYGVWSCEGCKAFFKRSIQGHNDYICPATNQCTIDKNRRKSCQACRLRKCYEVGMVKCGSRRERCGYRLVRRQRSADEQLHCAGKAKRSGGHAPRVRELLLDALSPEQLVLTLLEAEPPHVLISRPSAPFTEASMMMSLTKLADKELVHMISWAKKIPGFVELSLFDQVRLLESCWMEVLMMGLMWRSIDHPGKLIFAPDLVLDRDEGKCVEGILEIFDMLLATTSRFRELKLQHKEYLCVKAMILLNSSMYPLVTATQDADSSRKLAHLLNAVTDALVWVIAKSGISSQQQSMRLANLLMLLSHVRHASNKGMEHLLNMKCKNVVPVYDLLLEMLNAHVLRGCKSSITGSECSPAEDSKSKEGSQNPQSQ

COP(=O)(OC)OC=C(Cl)Cl
inactive: outcome [1] | Potency [2] | Potency [3] | Potency [4] | Potency [5] | outcome [6] | Potency [7] | outcome [8] | Potency [9] | Potency [10] | Potency [11] | Potency [12] | Potency [13] | Potency [14] | Potency [15] | Potency [16] | Potency [17]

O=C(O)C(Cl)(Cl)Cl
inactive: outcome [1] | Potency [2] | Potency [3] | Potency [4] | Potency [5] | outcome [6] | Potency [7] | Potency [10] | Potency [11] | Potency [12] | Potency [18] | Potency [19] | Potency [14] | Potency [15] | Potency [16] | Potency [17]

CC(=O)[O][Hg][c]1ccccc1
inactive: outcome [1] | outcome [6] | outcome [20] | Potency [13]
active: Potency [2] 21.5 µM and 8.63 µM and 13.3 µM | Potency [3] 3.82 µM and 6.11 µM and 16.8 µM | Potency [4] 606 nM and 1.37 µM and 1.5 µM | Potency [5] 1.08 µM and 2.17 µM and 1.33 µM | Potency [7] 121 nM and 61.1 nM and 8.4 nM | Potency [9] 3.44 µM | Potency [10] 4.29 µM and 6.86 µM and 7.5 µM | Potency [11] 1.92 µM and 3.86 µM and 5.31 µM | Potency [12] 3.04 µM and 4.33 µM and 8.41 µM | Potency [18] 2.07 µM and 5.88 µM and 4.92 µM | Potency [19] 60.6 µM and 68.6 µM | Potency [14] 7.63 µM and 13.7 µM and 26.6 µM | Potency [16] 2.15 µM | Potency [17] 4.81 µM and 3.86 µM and 5.31 µM

C=CCOC(Cn1ccnc1)c1ccc(Cl)cc1Cl (configuration not stated)
61.3 µM (active) and inactive: Potency [10]
30.7 µM (active) and inactive: Potency [12]
active: Potency [7] 13.7 µM and 9.69 µM | Potency [11] 27.4 µM and 24.3 µM | Potency [16] 6.13 µM and 6.68 µM | Potency [17] 24.4 µM and 15.4 µM and 11.9 µM
inactive: outcome [1] | Potency [2] | Potency [3] | Potency [4] | Potency [5] | outcome [6] | Potency [18] | Potency [19] | Potency [14] | Potency [15]

CCC(=O)C(CC(C)N(C)C)(c1ccccc1)c1ccccc1 (configuration not stated)
inactive: PLD induction [1] 2.52% [at 3.15 µM] | Potency [2] | outcome [6] | outcome [8] | Potency [9] | Potency [10] | outcome [20] | Potency [12] | Potency [13] | Potency [18] | Potency [19] | Potency [14] | Potency [15] | Potency [16]
active: Potency [5] 27.4 µM | Potency [11] 54.7 µM | Potency [17] 54.7 µM
24.4 µM (active) and inactive: Potency [7]

Cc1cc(Cl)ccc1OCC(=O)O
inactive: Potency [2] | Potency [3] | Potency [4] | Potency [5] | outcome [6] | Potency [7] | Potency [10] | Potency [11] | outcome [20] | Potency [12] | Potency [13] | Potency [18] | Potency [19] | Potency [14] | Potency [15] | Potency [16] | Potency [17]
